# FadD28 FP inh: M. tuberculosis FadD28 bisubstrate binding inhibition | FadD28 bisubstrate probe binding, fluorescence polarization | hit rate 0.22% among 360,000 | inhibition, % at 12.5 µM; in the data active = inhibition above about 8.5%, passing the limit was not always enough
# BioA inh: inhibitors of Mycobacterium tuberculosis BioA enzyme; purified M. tuberculosis BioA enzyme, plate reader; inhibition, % at 9.99 µM; hit rate 0.096% among 360,000; AID 602481; in the data active = inhibition above about 40%
# PrP UTR inh: suppresses PrP 5' UTR mRNA reporter expression; inhibition, % (concentration not given with the values); AID 488862; hit rate 0.35% among 340,000; cell-based PrP 5' UTR mRNA reporter, plate reader; in the data active = inhibition above about 52%
# TcdB GH inh: inhibitors of Clostridioides difficile toxin B glycohydrolase; TcdB glycohydrolase enzymatic assay, plate reader; hit rate 0.24% among 350,000; P18177; inhibition, % at 9.99 µM; in the data active = inhibition above about 10%
# PfHsp40 rescue: restores yeast growth despite PfHsp40 toxicity | S. cerevisiae expressing PfHsp40, growth rescue, ATP luminescence | hit rate 0.68% among 340,000 | growth rescue, % at 12.5 µM; in the data active = growth rescue above about 28%, passing the limit was not always enough;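 also: yeast W303a lacking pdr1 and pdr3 grown in galactose medium; growth measured after three days at 30 °C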
# Hits are given with their value; . = inactive; ? = inconclusive; / = no result shown. Shown are actives, neighbours in structure and some others; about 1.1% of the full set was active somewhere.
SMILES,FadD28 FP inh,BioA inh,PrP UTR inh,TcdB GH inh,PfHsp40 rescue
CCNC(=O)N(CC)C[C@H]1N[C@@](C)(C(=O)OC)[C@H]2C(=O)N(C)C(=O)[C@@H]12,.,.,.,.,.
Cc1ccccc1C1CC(=O)Oc2cc(O)ccc21 (centres undefined),13,.,.,/,.
Cc1ccc(S(=O)(=O)N2C[C@@H](O)COC[C@@H]3O[C@@H](CC(=O)NCC4CCCCC4)CC[C@H]32)cc1,/,.,/,.,/
CC(C)CNC(=O)c1c(F)c(F)c(F)c(F)c1F,.,.,.,10.4,.
COc1ccc(O)c(/C=N/NC(=S)Nc2cccc(S(=O)(=O)N(C)C)c2)c1,17.6,.,.,/,.
C[C@H](CO)N1C[C@H](C)[C@H](CN(C)C(=O)Nc2ccccc2)Oc2c(NC(=O)C3CC3)cccc2C1=O,/,.,/,.,/
C[C@@H]1CCCCO[C@@H](CN(C)C(=O)CCCN(C)C)[C@@H](C)CN([C@H](C)CO)C(=O)c2cc(NS(=O)(=O)c3cn(C)cn3)ccc2O1,/,.,/,.,/
O=C(N/N=C/c1ccsc1)C1CC1,.,/,.,.,.
Cn1ccsc1=NC(=O)c1ccc([N+](=O)[O-])o1,.,.,.,.,248
O=C(Nc1ccccc1N(C(=O)c1ccco1)S(=O)(=O)c1cccs1)c1ccco1,.,.,.,/,40.5
CC1C(=O)C(C)C(c2ccc([N+](=O)[O-])cc2)NC1c1ccc([N+](=O)[O-])cc1 (centres undefined),.,/,.,18.1,.
C[C@H](CO)N1C[C@H](C)[C@H](CN(C)Cc2ccc(Oc3ccccc3)cc2)Oc2ccc(NC(=O)Nc3ccc(C(F)(F)F)cc3)cc2C1=O,/,.,/,.,/
O=C(COC(=O)c1ccccc1Cl)NCc1cccs1,.,.,/,.,/
CCN(CC)CCNCc1nc2ccccc2c(=O)n1-c1ccc(F)cc1,.,.,.,.,.
S=c1[nH]nc(-c2ccccn2)n1/N=C/c1ccccc1,.,/,.,.,.
O=c1oc2ccccc2cc1-c1nc2ccccc2o1,.,.,.,.,.
CC(=O)C[C@H](O)CC(=O)[C@H]1OC(=O)CCCCCc2ccccc21,.,.,.,.,.
CCCCn1c(NC(=O)c2ccccc2)nc2ccccc21,.,.,.,/,97.2
Cc1nn(-c2ccc3ccccc3c2)c(=O)c2ccccc12,.,.,.,.,.
CCC(=O)Nc1ccc2c(c1)C(=O)N(C)[C@H]1CC[C@@H](CC(=O)NCCc3ccccc3)O[C@H]1CO2,/,.,/,.,/
COC(=O)C1=C(C(=O)OC)C2OC1c1cc3ccccc3cc12,.,/,.,.,71.1
COc1ccc([N+](=O)[O-])c(S(=O)(=O)c2ccc(Cl)cc2)n1,.,.,.,.,50
O=C(CN1C(=O)NC2(CCOc3ccccc32)C1=O)c1ccc(Cl)s1 (centres undefined),9.6,.,.,.,.
COc1cccc(CNC(=O)C[C@H]2CC[C@H]3[C@@H](COc4ccc(NC(C)=O)cc4C(=O)N3C)O2)c1,/,/,/,.,/
COc1cc(NC(=O)CSc2nc3[nH]ncc3c(=O)n2-c2ccccc2C)cc(OC)c1OC,.,/,.,18.4,.
SMILES,FadD28 FP inh,BioA inh,PrP UTR inh,TcdB GH inh,PfHsp40 rescue
C#CCOCCOCCOCCNc1nc(N2CCN(C(=O)CCCCCCCCCCNC(=O)Cn3cc(CCCCCN)nn3)CC2)nc(N2CCN(C(=O)CCCCCCCCCCNC(=O)[C@H]([C@@H](C)CC)n3cc(CCCCN=C(N)N)nn3)CC2)n1,.,.,.,/,29.1
COCC(=O)N(C)C[C@H]1Oc2cc(C#C[C@H](C)O)ccc2S(=O)(=O)N([C@H](C)CO)C[C@H]1C,/,.,/,.,/
O=C(CCc1ccccc1)NNC(=S)NC(=O)c1ccccc1,.,.,.,/,314.2
COCC(=O)N(C)C[C@@H]1Oc2ncc(/C=C/c3ccccc3)cc2C(=O)N([C@H](C)CO)C[C@H]1C,/,.,/,.,/
CNC[C@H]1Oc2c(NC(=O)Nc3ccc(F)cc3)cccc2C(=O)N([C@@H](C)CO)C[C@H]1C,/,.,/,.,/
Cn1ncc(Cl)c1C(=O)N/N=C/c1cccc(OC2CSC2)c1,.,/,.,22.9,.
O=C(N/N=C/c1ccccn1)c1sc2ccccc2c1Cl,.,.,.,.,198.9
Cc1ccc(-n2c(O)c(/C=N/NC(=O)C3COc4ccccc4O3)c3ccccc3c2=O)cc1 (centres undefined),?,.,.,/,205
C[C@@H]1CN([C@@H](C)CO)C(=O)c2cc(NC(=O)Nc3ccc(C(F)(F)F)cc3)ccc2O[C@@H]1CN(C)CC1CC1,/,.,/,.,/
CCCCCCSc1ccc(-c2nc3ccccn3c2NCCCC)cc1,.,.,.,.,324
C/C(=N\Nc1ccc(C(=O)O)cc1)c1ccc2c(c1)Nc1ccccc1S2,20,.,.,.,207
C=CSc1sc(Cl)c(N2CCOCC2)c1[N+](=O)[O-],.,/,.,.,/
O=C(NC1CCCC1)c1ccc(Cn2c(=O)[nH]c3ccsc3c2=O)cc1,.,/,.,.,51
CO[C@H]1CN(C)C(=O)c2cc(NC(=O)C3CC3)ccc2OC[C@H](C)NC[C@@H]1C,/,.,/,.,/
O=C(O)c1ccc(N/N=C/c2ccc(-c3cc(Cl)ccc3Cl)o2)cc1,.,.,.,.,.
COc1ccc(C(C)=O)cc1CSc1nnc(-c2ccncc2)o1,.,.,.,.,.
Nc1nc(CSc2n[nH]c(-c3ccccc3)n2)nc(Nc2ccccc2)n1,.,.,.,/,68
CO[C@H]1CN(C)C(=O)c2ccc(NC(=O)Cc3ccccc3)cc2OC[C@H](C)N(CC2CC2)C[C@H]1C,/,.,/,.,/
CCN(CCO)c1ccc(Nc2cc(-c3ccc(-c4ccccc4)cc3)ncn2)cc1,.,.,/,.,/
O=c1[nH]c(N2CCN(Cc3ccccc3)CC2)nc2c1CCC2,.,/,.,.,.
COc1ccc(CN(C)C[C@H]2OCCCC[C@H](C)Oc3ccc(NC(=O)c4ccncc4)cc3C(=O)N([C@H](C)CO)C[C@H]2C)cc1,/,.,/,.,/
CCS(=O)(=O)Nc1ccc2c(c1)C(=O)N(C)[C@H]1CC[C@@H](CC(=O)N[C@H]3CCN(Cc4ccccc4)C3)O[C@@H]1CO2,/,.,/,/,/
COc1ccc(C(CCN2CCOCC2)c2c(O)cc(OC)cc2OC)cc1 (centres undefined),.,.,.,.,.
Cc1ccnc(SCc2cc(=O)c(OC(=O)c3ccc(S(=O)(=O)N(C)C)cc3)co2)n1,.,/,.,.,88
Nc1ccc(S(=O)(=O)c2cc(O)c3ccccc3c2O)cc1,9.5,/,.,.,.
SMILES,FadD28 FP inh,BioA inh,PrP UTR inh,TcdB GH inh,PfHsp40 rescue
N/C(Cc1ccc(Cl)cc1Cl)=N\OC(=O)c1ccc(Br)o1,.,.,.,.,572.1
Cc1cc(C)c(OCC(=O)Nc2cccc(NC(=O)c3ccco3)c2)c(Br)c1,.,.,.,/,121.7
CCOc1ccc(Oc2cc(NC(=O)c3ccco3)cc([N+](=O)[O-])c2)cc1,.,/,.,/,.
O=C(O)CCC(=O)Nc1ccc(C(=O)OCC(=O)c2ccc(Cl)cc2)cc1,15.0,.,.,.,.
CCc1c(O)nc(SCC(=O)Nc2nc3ccccc3s2)n(C2CCCCC2)c1=O,12,.,.,.,.
CC(C)(C)N=Cc1c(O)ccc2oc3c(c12)CCCC3,.,.,.,.,.
CCOc1ccc(CC(=O)C2C(=O)CC(C)(C)CC2=O)cc1OCC,.,.,.,/,.

# Screens: PubChem, Broad Institute
